Results filed as inconclusive are left out. The source made the active and inactive calls. The call rests on the fitted dose curve; in most records, active means well fitted inhibition curve with a large enough effect; inconclusive means small, poorly fitted or top-dose-only effect; inactive means flat fitted curve, though single readings scatter. Where a SMILES comes first, the peptide text is derived from it. The star is where a group is joined. Hexanoyl = CCCCCC(=O)*; PhAc = O=C(Cc1ccccc1)*
Experiments:
Assay in all cases: Cytotoxic Profiling of Annotated Libraries Using Quantitative High-Throughput Screening (AID 1296008); further: nearly all actives have a fitted effect of over 60% in size
Conditions in all cases: Five cell lines viability, CellTiter-Glo ATP luminescence, 48-72 h; max response: hits give low values
[1] = system: CRL-7250
In short: (§1)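 Compounds were pin-transferred onto cells and incubated 48 or 72 hr at 37 degree Celsius, 95% humidity. CellTiter-Glo was added, plates sat 10 min at room temperature, then ATP-coupled luminescence was imaged as the viability read-out.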

[2] = system: HEK293
In short: as §1

[3] = system: HaCat
In short: as §1

[4] = system: KB-3-1
In short: as §1

[5] = system: NIH3T3
In short: as §1
On the % scale 0 is the no-effect control and ±100 the full control effect; potency means the concentration at half of the fitted maximal effect.

CC1(CO)CCCC2(C)C1C(OC(=O)c1ccccc1)CC1C(=O)OCC12O (stereo not given)
inactive: max response [1] -1.52% | max response [2] -0.598% | outcome [3] | max response [4] 5.44% | outcome [5]

CC(C)(OC1OC(CO)C(O)C(O)C1O)C1CCC(O)(CO)C2CC(=O)C(C)(O)C2C1 (stereo not given)
inactive: outcome [1] | max response [2] -8.37% | max response [3] 0.066% | max response [4] 2.59% | outcome [5]

C[C@]12CCC[C@](C)(C(=O)O)C1[C@@H](O)[C@@H](O)C13CC(CCC12)C(CO)(O[C@@H]1O[C@H](CO)[C@@H](O)[C@H](O)[C@H]1O)C3 (stereo not given in full)
inactive: max response [1] 4.72% | max response [2] -8.27% | outcome [3] | max response [4] 8.89% | outcome [5]

C/C=C1\[C@H](O[C@@H]2O[C@H](CO)[C@@H](O)[C@H](O)[C@H]2O)OC=C(C(=O)O)[C@H]1CC(=O)OCCc1ccc(O)cc1
inactive: max response [1] -6.03% | max response [2] -5.51% | outcome [3] | max response [4] -0.266% | outcome [5]

C=C(C(=O)O)[C@@H]1CC[C@@]2(C)CC[C@@H](O)C(=C)C2C1 (stereo not given in full)
inactive: max response [1] 4.71% | max response [2] -1.36% | max response [3] -0.0078% | max response [4] -6.38% | outcome [5]

COc1ccc(C2(O)c3ccccc3NC(=O)C2OC)cc1 (stereo not given)
inactive: max response [1] -6.47% | max response [2] 1.57% | outcome [3] | max response [4] 5.23% | outcome [5]

CC(O)C(O)/C=C/C=C/C(=O)O[C@@H]1C=C(C(=O)O)[C@](O)(CO)[C@@]2(C)CCCC(C)(C)[C@H]12 (stereo not given in full)
inactive: max response [1] -15.6% | max response [2] -10.2% | outcome [3] | max response [4] 4.17% | outcome [5]

CC1(C)OC(=O)C=C[C@@]2(C)C1CC(=O)[C@]1(C)C2CC[C@@]2(C)[C@H](c3ccoc3)OC(=O)[C@H]3O[C@]321 (stereo not given in full)
inactive: max response [1] -0.596% | max response [2] -1.27% | outcome [3] | outcome [4] | max response [5] -2.44%

CC1CCC2C(C)(C)C(O)C(O)CC2(C)C12Cc1c(O)cc(CO)c(C=O)c1O2 (stereo not given)
inactive: max response [1] 1.89% | max response [2] -2.44% | outcome [3] | max response [4] 2.63% | max response [5] 0.788%

C[C@H]1CC[C@@]2(OC1)O[C@H]1CC3C4CC[C@H]5C[C@@H](O[C@@H]6O[C@H](CO)[C@H](O[C@@H]7O[C@H](CO)[C@@H](O)[C@H](O[C@@H]8OC[C@@H](O)[C@H](O)[C@H]8O)[C@H]7O[C@@H]7O[C@H](CO)[C@@H](O)[C@H](O)[C@H]7O)[C@H](O)[C@H]6O)[C@H](O)C[C@]5(C)C4=CC(=O)[C@]3(C)[C@H]1[C@@H]2C (stereo not given in full)
inactive: max response [1] -0.886% | max response [2] 3.61% | outcome [3] | outcome [4] | outcome [5]

O=C(OCC1=C[C@@H](O)[C@@H]2C=CO[C@@H](O[C@@H]3O[C@H](CO)[C@@H](O)[C@H](O)[C@H]3O)[C@H]12)c1ccc(O)cc1
inactive: max response [1] -4.11% | max response [2] 1.2% | outcome [3] | max response [4] 1.69% | outcome [5]

C=C1CCc2occ(C)c2[C@H]2[C@H]1[C@@]13O[C@@]1(C[C@@H](C)[C@H]3OC(C)=O)[C@H]1O[C@@]21C
inactive: max response [1] 2.94% | outcome [2] | max response [3] -22% | outcome [4] | max response [5] -1.13%

OCC(O)C(c1c[nH]c2ccccc12)c1c[nH]c2ccccc12 (stereo not given)
inactive: outcome [1] | max response [2] -8.71% | outcome [3] | outcome [4] | max response [5] 1.42%

C[C@@H]1C[C@H]2OC(=O)[C@@]3(C)CCC[C@](C)(C23)[C@@]1(O)CCC1=CC(=O)OC1O (stereo not given in full)
inactive: outcome [1] | max response [2] -8.41% | max response [3] 3.15% | outcome [4] | outcome [5]

COc1ccc(-c2ccn(CC[C@](C)(C(=O)NO)S(C)(=O)=O)c(=O)c2)c(F)c1
inactive: max response [1] 2.02% | max response [2] -10.7% | outcome [3] | outcome [4] | max response [5] 3.1%

CC(=O)O[C@@H]1[C@H](OC(C)=O)C[C@@]2(C)C(CC[C@@H](C)[C@]23Cc2c(O)cc4c(c2O3)CN([C@@H](CCC(=O)O)C(=O)O)C4=O)C1(C)C (stereo not given in full)
inactive: max response [1] -2.81% | max response [2] -1.84% | max response [3] -30.9% | max response [4] 5.86% | outcome [5]

CCC(=O)N1CCc2cc(OC)c(O)cc2C1
inactive: max response [1] -24.5% | max response [2] -5.69% | outcome [3] | max response [4] -5.14% | max response [5] 3.84%

NC[C@@H]1O[C@@H](O[C@@H]2[C@@H](O[C@@H]3O[C@H](CO)[C@@H](O)[C@H]3O)[C@H](O)[C@@H](N)C[C@H]2N)[C@@H](N)[C@H](O)[C@H]1O
inactive: outcome [1] | max response [2] -4.01% | outcome [3] | outcome [4] | outcome [5]

COc1c2c(c(C)c3c1C(=O)OC3)OC1(C)CC(O)C34OC(OC)(CC(O)C3(C)C1C2)OC4(C)C (stereo not given)
inactive: max response [1] 0.784% | max response [2] -15.9% | outcome [3] | max response [4] 4.03% | max response [5] 1.57%

COc1ccc(CCc2nc3cc(-c4c(C)noc4C)ccc3n2C[C@H](C)N2CCOCC2)cc1Cl
inactive: max response [1] -8.27% | outcome [3] | max response [4] -12.6% | outcome [5]
active: Potency [2] 18.4 µM

CC1(C)CC[C@]2(C(=O)O)CC[C@]3(C)C(=CCC4[C@@]5(C)C[C@@H](O)[C@H](O)[C@@](C)(CO)C5[C@H](O)C[C@]43C)[C@@H]2C1 (stereo not given in full)
inactive: outcome [1] | max response [2] -6.35% | outcome [3] | outcome [4] | max response [5] 0.343%

COC(=O)C1=C[C@@H](O)[C@@H](O)[C@H](O[C@@H]2O[C@H](CO)[C@@H](O)[C@H](O)[C@H]2OC(=O)/C=C/c2ccccc2)C1
inactive: max response [1] -2.62% | max response [2] -6.26% | outcome [3] | max response [4] -5.3% | max response [5] -1.73%

CCOC(=O)CNC(=O)[C@@H]1CCCN1C(=O)Cc1ccccc1 (PhAc-Pro-Gly-OEt)
inactive: max response [1] -0.853% | max response [2] 4.73% | outcome [3] | max response [4] 5.86% | max response [5] -14.5%

CC(C)C1NC(=O)C2CCCN2C1=O (stereo not given)
inactive: outcome [1] | max response [2] 0.78% | outcome [3] | outcome [4] | outcome [5]

CC1(C)CC[C@]2(C(=O)O)CC[C@]3(C)C(=CCC4[C@@]5(C)C(=O)C[C@H](O)[C@@](C)(CO)C5CC[C@]43C)[C@@H]2C1 (stereo not given in full)
inactive: max response [1] -2.6% | max response [2] 3.17% | max response [3] -1.1% | max response [4] 8.25% | outcome [5]

CC1(C)C2CC[C@@]34CC(CC[C@H]3[C@]2(C)CC[C@@H]1O[C@@H]1O[C@H](CO)[C@@H](O)[C@H](O)[C@H]1O)[C@](C)(O)C4 (stereo not given in full)
inactive: max response [1] -8.76% | max response [2] 0.264% | outcome [3] | max response [4] 8.52% | outcome [5]

Cc1cn(C[C@H](N)C(=O)O)c(=O)n(Cc2ccsc2C(=O)O)c1=O
inactive: max response [1] -3.54% | max response [2] -7.52% | outcome [3] | outcome [4] | max response [5] 4.32%

Oc1ccccc1-c1cc(-c2ccccc2F)[nH]n1
inactive: max response [1] 3.55% | max response [2] 4.01% | outcome [3] | max response [4] -0.368% | max response [5] 3.17%

C=C(C)[C@@H]1CC[C@]2(C(=O)O)CC[C@]3(C)C(CCC4[C@]5(C)C(CC[C@]43C)C(C)(C)[C@@H](O)[C@@H]5C(=O)O)C12 (stereo not given in full)
inactive: outcome [1] | max response [2] -0.322% | outcome [3] | outcome [4] | outcome [5]

CC1=CC(=O)C(=C(C)C)CC2C(C)(O)CCC12O (stereo not given)
inactive: outcome [1] | max response [2] -0.243% | outcome [3] | max response [4] 8.8% | outcome [5]

COc1cc(O)cc2c1C(=O)OC(C)CCCCCCC2 (stereo not given)
inactive: max response [1] 0.54% | max response [2] -6.62% | outcome [3] | outcome [4] | max response [5] -11.2%

C[C@H]1CCN2C[C@]34C[C@@]5(C(=O)Nc6c5ccc5c6OC=CC(C)(C)O5)C(C)(C)C3C[C@]12C(=O)N4C (stereo not given in full)
inactive: outcome [1] | max response [2] -13.2% | outcome [3] | max response [4] -2.39% | max response [5] 3.63%

CCCCCC(=O)N1CCC[C@H]1C(=O)N[C@@H](Cc1ccc(O)cc1)C(=O)OC (Hexanoyl-Pro-Tyr-OMe)
inactive: max response [1] 1.02% | max response [2] 4.39% | outcome [3] | max response [4] -0.528% | max response [5] -4.54%

C=CC(C)(CCC=C(C)C)O[C@@H]1O[C@H](CO)[C@@H](O)[C@H](O)[C@H]1O (stereo not given in full)
inactive: max response [1] -23.7% | max response [2] -6.28% | max response [3] -2.03% | max response [4] 6.36% | outcome [5]

CCC(C)C(=O)OC[C@H]1O[C@H](O[C@H]2O[C@H](CO)[C@@H](O)[C@H](O)[C@H]2O)[C@H](O)[C@@H](O)[C@@H]1O (stereo not given in full)
inactive: outcome [1] | max response [2] 0.11% | outcome [3] | max response [4] 6.74% | outcome [5]

CC1(C)C2CC[C@]3(C)C(C(=O)C=C4[C@H]5C[C@@](C)(C(=O)O)CC[C@]5(C)CC[C@]43C)[C@@]2(C)CC[C@@H]1O (stereo not given in full)
inactive: outcome [1] | max response [2] -0.352% | outcome [3] | outcome [4] | max response [5] 2.21%

COc1cc(C(=O)OC[C@@]2(O)CO[C@@H](O[C@H]3[C@H](Oc4ccc(O)cc4)O[C@H](CO)[C@@H](O)[C@@H]3O)[C@@H]2O)cc(OC)c1O
inactive: outcome [1] | max response [2] -3.3% | outcome [3] | max response [4] -0.593% | max response [5] -1.11%

CCC(C)C(N)C(=O)NCCN1CCOCC1 (stereo not given)
inactive: max response [1] -0.617% | max response [2] 2.51% | outcome [3] | max response [4] 0.0309% | outcome [5]

CCN(CCN(C)C)C(=O)CNCc1cc(C(N)=O)ccn1
inactive: outcome [1] | max response [2] 1.94% | outcome [3] | max response [4] 7.84% | outcome [5]

C/C=C(/C)C(=O)O[C@H]1C[C@]2(C)O[C@@H]2[C@@H](OC(C)=O)[C@@]2(C)CC[C@@](O)(C(C)C)[C@H]12
inactive: outcome [1] | max response [2] -3.47% | outcome [3] | max response [4] -1.06% | max response [5] -1.87%

Reference: PubChem BioAssay (NCATS)
